From PubChem BioAssay (NCI)
About 83,000 compounds went through this panel and 20% of them were active in at least one assay; those are over-represented in the sample as a whole.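 Note: values are percent growth. 100 is the growth of untreated cells, values between 100 and 0 indicate rising inhibition; between -100 and 0 indicates cell death.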 Activity calls are given as the source filed them. The calls were made as follows: active = growth percent below 10; inactive = the rest.

Test system: HL-60(TB) leukemia
Experiment: NCI-60 one-dose screen, 48 h (100 = growth as untreated, 0 = no growth, -100 = all killed)
Conditions: 10 µM unless noted

SMILES	growth
CN(C)CCOc1ccccc1NC1=C(Cl)C(=O)C(Nc2ccccc2OCCN(C)C)=C(Cl)C1=O	-18.9% (active)
COc1ccc(CNCCN2C(=O)c3ccc4c5c(ccc(c35)C2=O)C(=O)N(CCNCc2ccc(OC)cc2)C4=O)cc1	-63.4% (active)
CCN(CC)c1ccc(C(=C2C=CC(=[N+](CC)Cc3cccc(S(=O)(=O)O)c3)C=C2)c2ccc(N(CC)Cc3cccc(S(=O)(=O)O)c3)cc2)cc1	-22.2% (active)
C=C(C)[C@@H]1CC[C@]2(COC3CCCCO3)CC[C@]3(C)[C@H](CC[C@@H]4[C@@]5(C)C=C(C=O)C(=O)C(C)(C)[C@@H]5CC[C@]43C)[C@@H]12 (stereo not given in full)	-25.8% (active)
COCCNC(=O)Cc1cc(-c2ccc(Cl)cc2)n(-c2ccccc2)c1C	66.4% (inactive)
COc1ccc2c(CCc3ccc(Cl)cc3)c3[n+](cc2c1OC)CCc1cc2c(cc1-3)OCO2	10% (inactive)
COc1ccc(C2=Nc3c(C)nn(-c4ccccc4)c3NC(c3ccc(Oc4ccnc5cc(Cl)ccc45)c(OC)c3)C2)cc1 (stereo not given)	90.8% (inactive)
C=C(C)[C@@H]1CC[C@]2(C(=O)O)CC[C@]3(C)[C@H](CC[C@@H]4[C@@]5(C)C[C@@H](CC#Cc6ccc(Br)cc6)C(=O)C(C)(C)[C@@H]5CC[C@]43C)[C@@H]12	47.7% (inactive)
COc1ccc2cnc(N)c(C#Cc3cc(C(=O)Nc4ccc(CN5CCN(C)CC5)c(C(F)(F)F)c4)cnc3C)c2c1	95% (inactive)
CN(C)S(=O)(=O)Oc1ccc(-c2sc3cc(OS(=O)(=O)N(C)C)ccc3c2C(=O)c2ccc(OCCN3CCCCC3)cc2)cc1	53.2% (inactive)
